From PubChem
NPR2 activator – GC-B (human) receptor activation; HEK293-GC-B cells, CNP EC30, cGMP TR-FRET; 0% at EC30 CNP, 100% saturating CNP; P20594; activation, % at 10 µM; AID 1920062; actives 0.11% (n = 370,000);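 active = activation at 10 µM reaching about 35% in either raw or pattern-adjusted values, limit read from the data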
TLR9-MyD88 block – blocks human TLR9 binding to MyD88. Q9NR96+Q99836. CHO BLA complementation TLR9-MyD88, CCF4 FRET ratio. inhibition, % at 4.98 µM. actives 0.21% (n = 340,000). AID 504734;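 active = inhibition above the mean over all tested compounds plus 3 SD, cut at about 21% in these data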
NOD2 RIPK2 PPI – NOD2-RIPK2 protein interaction inhibition; CHO BLA complementation NOD2-RIPK2, CCF4 ratio; inhibition, % at 4.98 µM; actives 0.38% (n = 360,000); in the data active = inhibition above about 21%
GC-A act – GC-A (human) enzyme activation; P16066; HEK293 GC-A cells, cGMP TR-FRET, EC30 ANP; 0% at EC30 ANP, 100% saturating ANP; activation, % at 10 µM; actives 0.14% (n = 370,000); AID 1671463; in the data active = activation above about 40%
Neddylation inh – cullin neddylation inhibition; P61081+Q13564; TR-FRET cullin neddylation, biochemical; inhibition, % at 25 µM; actives 0.58% (n = 360,000); in the data active = inhibition above about 36%
TLR4 MyD88 comp – inhibitors of human TLR4-MyD88 binding | O00206+Q99836 | AID 861 | actives 0.18% (n = 200,000) | HeLa CL3-4 TLR4/MyD88 BLA complementation, FRET ratio | inhibition, % at 8.4 µM; in the data active = inhibition above about 25%
TLR9-MyD88 cf – confirmation of human TLR9-MyD88 binding inhibitors | shares compounds with TLR9-MyD88 block | CHO TLR9/MyD88 BLA complementation, CCF4 FRET ratio | inhibition, % at 4.98 µM | actives 51% (n = 680);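 active = mean inhibition across three repeats above about 21% taken from the earlier screen, limit read from the data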;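 note: blue over green emission ratio reports constitutive TLR9 MyD88 association via BLA complementation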
BLA counter-1 – beta-lactamase reporter inhibition, counter-screen artifact; shares compounds with TLR9-MyD88 block; CHO-BLA cells, CCF4 FRET ratio, BLA reporter; inhibition, % at 4.98 µM; actives 7% (n = 680); AID 540251;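 active = mean inhibition above a 50% cutoff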;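 note: counterscreen of TLR9-MyD88 hits on CMV-driven BLA in CHO-K1 cells; higher means less blue over green ratio so more BLA blockade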
TLR9 CHO cytotox – CHO cell toxicity counter-screen for TLR9-MyD88 inhibitors; TLR9-MyD88 CHO cells cytotoxicity, luminescence; actives 39% (n = 680); inhibition, % at 4.98 µM; shares compounds with TLR9-MyD88 block; AID 588336; in the data active = inhibition above about 11%
NOD2 RIPK2 conf – NOD2-RIPK2 interaction inhibition confirmed; actives 70% (n = 1,200); AID 624370; inhibition, % at 4.98 µM; shares compounds with NOD2 RIPK2 PPI; CHO cells, NOD2-RIPK2 BLA complementation, CCF4 FRET;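 active = mean inhibition across replicates above a set limit taken from the earlier primary screen, cut at about 21% in these data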
BLA counter-2 – NOD2-RIPK2 counterscreen BLA reporter activity; actives 57% (n = 1,200); CHO BLA reporter, CCF4 FRET ratio; inhibition, % at 4.98 µM; shares compounds with NOD2 RIPK2 PPI;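 active = mean inhibition above the low-control mean inhibition plus three low-control SD, cut at about 11% in these data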
Hits are given with their value; - = inactive; . = not tested or not shown. A selection: hits, their analogues and other compounds. The true share with any hit is near 1.2%.

SMILES	NPR2 activator	TLR9-MyD88 block	NOD2 RIPK2 PPI	GC-A act	Neddylation inh	TLR4 MyD88 comp	TLR9-MyD88 cf	BLA counter-1	TLR9 CHO cytotox	NOD2 RIPK2 conf	BLA counter-2
Cc1nc(/C=C/c2ccccc2)cc(/C=C/c2ccccc2)n1	-	-	-	-	-	-	.	.	.	.	.
O=C(NCc1ccccc1C(F)(F)F)c1cccc2c1C(=O)c1ccc(N3CCC(N4CCCCC4)CC3)cc1S2(=O)=O	-	30	68	-	-	.	30	-	-	73	70
COC(=O)[C@]12C[C@H](CC(=O)NCCc3ccccc3OC)C(=O)N(Cc3ccc(Cl)cc3Cl)C1=C[C@H](C1CCCC1)O[C@@H]2C	-	.	.	-	.	.	.	.	.	.	.
Cc1cccc(CNC(=O)NC2CCCCN(Cc3cccc(Cl)c3)C2=O)c1 (configuration not stated)	-	.	.	-	.	.	.	.	.	.	.
C=CCn1c(SCC(=O)Nc2cc(C)on2)nc2c([nH]c3ccccc32)c1=O	-	-	-	-	-	.	.	.	.	.	.
COC(=O)CCS(=O)(=O)c1nc(-c2ccccc2)cc(C(F)(F)F)n1	.	-	44	.	-	-	.	.	.	59	13
CCN(CC)C(=O)CC[C@H]1CC[C@]2(CCCN(S(C)(=O)=O)C2)O1	-	.	.	-	.	.	.	.	.	.	.
NC(=O)c1c(N)[nH]c(C(=O)c2ccccc2)c1-c1ccccn1	-	.	.	-	.	.	.	.	.	.	.
Oc1ccc(C2C=C(c3ccc(F)cc3)Nc3ncnn32)cc1 (configuration not stated)	-	40	50	-	.	.	-	-	-	37	46
COc1ccc2c(c1)Sc1ccc(Cl)cc1N2	-	.	.	-	.	.	.	.	.	.	.
O=C(CN1C(=O)NC2(CCCCC2)C1=O)Oc1ccc2c(C(F)(F)F)cc(=O)oc2c1	-	43	67	-	.	.	36	-	-	63	67
Cc1n[nH]c(=S)c2nn(-c3ccccc3)c(C)c12	.	.	.	.	.	-	.	.	.	.	.
Cc1ccc(-c2cc(C(=O)NN=Cc3cc(Br)ccc3O)[nH]n2)cc1C	-	.	.	-	.	.	.	.	.	.	.
COc1ccc(C(C(=O)NCc2ccccc2)n2c(=O)c(-c3cc4ccccc4[nH]3)nc3ccccc32)cc1 (configuration not stated)	-	.	44	-	.	.	.	.	.	40	64
COC(=O)c1cc2c(c3c4cc(OC)ccc4n(S(=O)(=O)c4cccc(C)c4)c13)C(=O)N(Cc1ccccc1OC)C2	-	.	.	-	.	.	.	.	.	.	.
CSCCC(C(=O)NC(C)(C)C)n1c(-c2ccc3c(c2)OCO3)nc2ccccc21 (configuration not stated)	-	.	-	-	-	.	.	.	.	.	.
Cc1ccccc1N1C(=O)CC(Sc2nnc(-c3ccccc3)o2)C1=O (configuration not stated)	-	-	43	-	-	-	.	.	.	34	-
Cc1ccc(C(=O)NC(C(=O)OCc2cn3cc(Cl)ccc3n2)C(C)C)cc1 (configuration not stated)	-	-	-	-	-	.	.	.	.	.	.
COc1ccc(NC(=O)/C(Cl)=C(/Cl)S(=O)Cc2ccccc2)cn1 (configuration not stated)	-	43	92	-	-	-	49	-	99	92	30
C=CCN1C(=O)[C@@H](CC(=O)N2CCSCC2)[C@]2(C(=O)OC)CCCCC=C12	-	.	.	-	.	.	.	.	.	.	.
CCCCNc1c(-c2ccc(OC)c(Sc3ccc(OC)cc3)c2)nc2cnccn12	-	-	28	-	-	.	.	.	.	33	37
C#CCOCCOCCOCCNc1nc(N2CCN(C(=O)CCCCCCCCCCNC(=O)[C@H](CCCCN)n3cc(C)nn3)CC2)nc(N2CCN(C(=O)CCCCCCCCCCNC(=O)[C@@H]([C@H](C)O)n3cc(C)nn3)CC2)n1	.	-	-	.	-	.	.	.	.	.	.
N#C/C(=C/c1ccc(N2CCCCCC2)o1)c1cccc(F)c1	-	-	-	-	-	-	.	.	.	.	.
Nc1nc(=S)c2ncn(C3CCCCC3)c2[nH]1	-	-	-	-	-	.	.	.	.	.	.
COc1cc(-c2cc(-c3ccc(O)cc3)nc(N)c2C#N)ccc1O	-	-	-	-	.	-	.	.	.	.	.
SMILES	NPR2 activator	TLR9-MyD88 block	NOD2 RIPK2 PPI	GC-A act	Neddylation inh	TLR4 MyD88 comp	TLR9-MyD88 cf	BLA counter-1	TLR9 CHO cytotox	NOD2 RIPK2 conf	BLA counter-2
COc1ccccc1CNC(=O)CN1C(=O)c2cccc(N)c2C1=O	-	36	31	-	.	.	-	-	-	46	49
C[C@@H]1CNC(=O)c2c(C(=O)N(C)Cc3ccccc3)ncn21	-	.	.	-	.	.	.	.	.	.	.
CC1(C)Cc2c(sc3nc(-c4cc5ccccc5o4)n(N)c(=O)c23)CO1	-	-	23	-	-	-	.	.	.	-	-
CC(c1ccccc1)n1c(CCCO)nc2ccccc21 (configuration not stated)	-	-	24	-	-	.	.	.	.	-	-
Cc1ccc(-c2ccc3nnc(SCC(=O)NCC4CCCO4)n3n2)cc1 (configuration not stated)	-	-	-	-	-	-	.	.	.	.	.
O=C(O)c1ccccc1C(=O)c1cccc2c(F)cccc12	-	-	-	-	-	.	.	.	.	.	.
CC(=O)c1cc2c(cc1NC(=O)C1CN(C(C)=O)c3ccccc3O1)OCO2 (configuration not stated)	-	-	-	-	-	.	.	.	.	.	.
CCN(CC)CCN1C(=O)/C(=C\c2ccc(Cl)c([N+](=O)[O-])c2)SC1=Nc1ccc(OC)cc1	-	-	72	-	-	.	.	.	.	54	-
CCN(CC)Cc1c(O)ccc2cc(-c3nc4ccccc4n3C)c(=O)oc12	-	-	29	-	-	.	.	.	.	35	56
COc1ccc(-c2csc(-c3cc4ccccc4oc3=N)n2)cc1	-	-	31	-	-	-	.	.	.	-	23
COc1ccc(N=C2S/C(=C\c3ccc(Cl)c([N+](=O)[O-])c3)C(=O)N2CCN(C)C)cc1	-	-	44	-	-	.	.	.	.	88	-
O=C1C=C(c2c(O)ccc3ccccc23)c2ccccc2C1=O	49	-	21	44	-	.	.	.	.	-	-
